# Measurements published in PubChem BioAssay.
# Calls of active or inactive are those of the source. Unless noted, the rule behind the calls is not given here.
# Tests used:
# [1] = test system: Wnt5a (protein binding on small-molecule microarray); test: Wnt5a binders on small-molecule microarray, primary screen, biophysical, 635/667 nm fluorescence (AID 1142); conditions: 635 nm fluorescence, higher = more signal;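 note: fluorescence read at 667 nm with signal to noise per printed feature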
# [2] = cell viability in Huh7 cells, primary screen, cytotoxicity control for HCV replication inhibitor project, CellTiter-Glo luminescence, basal, 48 h (AID 1143); conditions: Huh7 HCV replicon, higher = more signal, called active from +8 up or from −8 down;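 note: Huh7 hepatoma cells carrying a hepatitis C replication reporter with no stimulus; test concentration not given here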
# [3] = P. aeruginosa biofilm formation inhibitors, primary screen, PAO1 strain, BacTiter-Glo luminescence, LB-PBS (AID 1144); conditions: 12 h, higher = more signal
# [4] = CREB reporter modulators without forskolin, primary screen, cell-based, PC12, CRE-LacZ reporter, unstimulated (AID 1145); conditions: no forskolin, luminescence, 4.5 h, higher = more signal, called active from +8 up or from −8 down
# [5] = CREB reporter modulators under forskolin, primary screen, cell-based, PC12, CRE-LacZ reporter, forskolin-stimulated (AID 1146); conditions: luminescence, 4.5 h, higher = more signal, called active from +8 up or from −8 down;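 note: PC12 cells with 6xCRE LacZ reporter stimulated by forskolin 10 µM; beta-galactosidase reporter signal reflecting CREB driven transcription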
# [6] = target: Streptavidin (Streptomyces avidinii) (UniProt P22629); test: streptavidin binders on small-molecule microarray, primary screen, artefact control for SMM compound annotation, biophysical, 635/667 nm fluorescence (AID 1147); conditions: streptavidin binding, higher = more signal;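 note: signal reflects streptavidin binding to arrayed compounds as a control protein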
# [7] = small-molecule binders of probe aInhba, primary screen, biochemical, small-molecule microarray, 635/667 nm fluorescence (AID 1148); conditions: higher = more signal;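 note: score merges 667nm spot fluorescence with signal-to-noise for antibody binding to printed compounds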
# Torsin-1A (Homo sapiens) [8] = target: Torsin-1A (Homo sapiens) (UniProt O14656); test: torsin A binders from cell lysate, primary screen, small-molecule microarray, wild-type, 635/667 nm (AID 1149); conditions: COS7 hTOR1A-WT lysate, 635 nm fluorescence, higher = more signal
# Torsin-1A (Homo sapiens) [9] = target: Torsin-1A (Homo sapiens) (UniProt O14656); test: small-molecule binders of mutant TOR1A in lysate, primary screen, cell lysate, small-molecule microarray, COS7 lysate, 635/667 nm fluorescence (AID 1150); conditions: COS7 hTOR1A mutant lysate, 635 nm fluorescence, higher = more signal;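 note: score pools 667 nm emission and signal to noise measuring lysate protein binding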
# [10] = test system: Sonic hedgehog protein (Shh); test: small-molecule binders of Shh protein, primary screen, biochemical, small-molecule microarray, 635/667 nm fluorescence (AID 1151); conditions: small-molecule microarray binding, 635 nm fluorescence; higher = more signal;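 note: Shh protein binding to compounds spotted on small-molecule microarray slides; score combines spot fluorescence intensity with signal-to-noise across triplicate slides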
# [11] = E. coli DRC41 culture turbidity changes, primary screen, E. coli filamentation inducer project, strain DRC41, OD650, 48 h (AID 1152);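 note: E. coli MC1000 strain DRC41 lacking acrAB efflux pump and sulA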; conditions: E. coli DRC41 (acrAB sulA), higher = more signal, called active from +8 up or from −8 down
# [12] = small-molecule binders of probe aLefty1, primary screen, biochemical, small-molecule microarray, 635/667 nm fluorescence (AID 1153); conditions: higher = more signal;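 note: score merges spot fluorescence with signal-to-noise ratio from the scanned slide images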
# [13] = PSAC antagonists in infected red cells, primary screen, cell-based, P. falciparum Indochina, OD700, 1 h (AID 1154); conditions: P. falciparum Indochina infected RBC osmotic lysis, higher = more signal, called active from +8 up or from −8 down
# [14] = PSAC antagonists in infected red cells, primary screen, cell-based, P. falciparum Indochina, OD700, 2 h (AID 1155);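 note: lysis reports solute entry through the parasite surface anion channel PSAC; channel blockers reduce lysis of infected cells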; conditions: P. falciparum Indochina infected erythrocytes, osmotic lysis OD700; higher = more signal, called active from +8 up or from −8 down
# [15] = osmotic lysis modulators in infected erythrocytes, primary screen, PSAC antagonist project, cell-based, P. falciparum Indochina, OD700, 3 h (AID 1156); conditions: higher = more signal, called active from +8 up or from −8 down
# [16] = PSAC antagonists in infected red cells, primary screen, cell-based, P. falciparum Indochina, OD700, 18 h (AID 1157); conditions: P. falciparum Indochina infected erythrocytes, osmotic lysis OD700, 18 h; higher = more signal, called active from +8 up or from −8 down
# [17] = modulators of S6 phosphorylation in cells, primary screen, cell-based, A549, cytoblot, luminescence, serum-stimulated (AID 1158); conditions: A549 phospho-S6 cytoblot, 5 h, higher = more signal;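 note: serum-stimulated A549 lung adenocarcinoma cells; signal is phosphorylated S6 detected by cytoblot immunostaining with HRP secondary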
# [18] = target: NADPH oxidase 2 (Homo sapiens) (UniProt P04839); test: NOX2-dependent H2O2 signal modulators, primary screen, NOX inhibitor project, cell-based, HEK293-NOX2, PMA-stimulated, Amplex Red fluorescence (AID 1159); conditions: 45 min, higher = more signal, called active from +8 up or from −8 down; note: test concentration not given here
# [19] = target: NADPH oxidase 4 (Homo sapiens) (UniProt Q9NPH5); test: NOX4-dependent H2O2 signal modulators, primary screen, NOX inhibitor project, cell-based, HEK293-NOX4, tetracycline-induced, Amplex Red fluorescence (AID 1160); conditions: 45 min, higher = more signal, called active from +8 up or from −8 down
# [20] = target: NADPH oxidase 5 (Homo sapiens) (UniProt Q96PH1); test: NOX5-dependent H2O2 signal modulators, primary screen, NOX inhibitor project, cell-based, HEK293-NOX5, Amplex Red fluorescence (AID 1161); conditions: HEK293-NOX5, ionomycin, 45 min, higher = more signal
# Sequence of NADPH oxidase 5 (Homo sapiens) (Q96PH1 whole entry, looked up): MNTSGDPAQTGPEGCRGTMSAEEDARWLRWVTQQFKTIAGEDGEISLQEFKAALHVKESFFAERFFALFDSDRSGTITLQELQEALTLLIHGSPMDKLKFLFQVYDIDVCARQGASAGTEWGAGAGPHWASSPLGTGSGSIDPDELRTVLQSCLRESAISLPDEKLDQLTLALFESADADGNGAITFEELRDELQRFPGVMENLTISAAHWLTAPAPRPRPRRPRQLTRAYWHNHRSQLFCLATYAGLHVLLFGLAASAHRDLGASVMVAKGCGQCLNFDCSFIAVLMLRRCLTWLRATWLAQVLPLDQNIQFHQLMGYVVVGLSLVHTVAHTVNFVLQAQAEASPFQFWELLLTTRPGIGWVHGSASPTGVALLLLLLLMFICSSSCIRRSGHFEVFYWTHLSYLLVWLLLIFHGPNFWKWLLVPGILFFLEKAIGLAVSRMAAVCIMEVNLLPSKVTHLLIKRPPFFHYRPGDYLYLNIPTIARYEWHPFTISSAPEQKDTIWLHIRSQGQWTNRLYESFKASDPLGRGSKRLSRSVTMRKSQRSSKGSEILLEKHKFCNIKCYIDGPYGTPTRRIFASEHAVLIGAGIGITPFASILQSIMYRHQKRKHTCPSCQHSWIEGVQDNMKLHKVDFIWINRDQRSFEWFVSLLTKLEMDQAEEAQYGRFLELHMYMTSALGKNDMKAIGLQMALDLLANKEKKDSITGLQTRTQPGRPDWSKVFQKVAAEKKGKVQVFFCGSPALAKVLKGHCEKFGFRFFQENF
# Sequence of Torsin-1A (Homo sapiens) (O14656 whole entry, looked up): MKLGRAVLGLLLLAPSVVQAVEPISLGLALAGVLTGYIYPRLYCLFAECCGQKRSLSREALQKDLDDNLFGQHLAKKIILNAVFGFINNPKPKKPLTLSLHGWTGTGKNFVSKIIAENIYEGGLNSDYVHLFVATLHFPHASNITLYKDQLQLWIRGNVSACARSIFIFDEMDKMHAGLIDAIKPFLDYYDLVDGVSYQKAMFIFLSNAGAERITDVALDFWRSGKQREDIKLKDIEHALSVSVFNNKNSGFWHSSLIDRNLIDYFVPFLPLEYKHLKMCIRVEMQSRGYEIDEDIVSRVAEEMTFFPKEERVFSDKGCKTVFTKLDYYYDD
# Sequence of Streptavidin (Streptomyces avidinii) (P22629 whole entry, looked up): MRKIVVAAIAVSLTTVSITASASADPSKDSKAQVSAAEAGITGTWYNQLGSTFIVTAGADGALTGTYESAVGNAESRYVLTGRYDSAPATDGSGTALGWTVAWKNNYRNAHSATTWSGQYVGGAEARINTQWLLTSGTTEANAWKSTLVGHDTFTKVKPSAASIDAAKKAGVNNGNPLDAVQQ
# Sequence of NADPH oxidase 2 (Homo sapiens) (P04839 whole entry, looked up): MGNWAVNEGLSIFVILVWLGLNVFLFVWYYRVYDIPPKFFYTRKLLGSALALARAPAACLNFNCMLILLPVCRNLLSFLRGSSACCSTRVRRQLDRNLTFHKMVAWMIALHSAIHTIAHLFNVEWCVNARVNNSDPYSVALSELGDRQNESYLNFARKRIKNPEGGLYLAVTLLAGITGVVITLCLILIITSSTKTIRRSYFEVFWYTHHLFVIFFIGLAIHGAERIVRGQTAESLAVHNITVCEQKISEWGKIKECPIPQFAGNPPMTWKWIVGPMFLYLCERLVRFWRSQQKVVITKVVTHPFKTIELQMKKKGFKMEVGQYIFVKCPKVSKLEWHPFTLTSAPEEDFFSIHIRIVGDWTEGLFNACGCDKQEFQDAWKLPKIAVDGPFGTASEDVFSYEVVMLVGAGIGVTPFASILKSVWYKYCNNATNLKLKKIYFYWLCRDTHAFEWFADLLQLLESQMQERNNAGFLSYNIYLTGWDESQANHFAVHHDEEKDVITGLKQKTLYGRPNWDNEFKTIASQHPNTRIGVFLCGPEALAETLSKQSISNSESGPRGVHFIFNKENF
# Sequence of NADPH oxidase 4 (Homo sapiens) (Q9NPH5 whole entry, looked up): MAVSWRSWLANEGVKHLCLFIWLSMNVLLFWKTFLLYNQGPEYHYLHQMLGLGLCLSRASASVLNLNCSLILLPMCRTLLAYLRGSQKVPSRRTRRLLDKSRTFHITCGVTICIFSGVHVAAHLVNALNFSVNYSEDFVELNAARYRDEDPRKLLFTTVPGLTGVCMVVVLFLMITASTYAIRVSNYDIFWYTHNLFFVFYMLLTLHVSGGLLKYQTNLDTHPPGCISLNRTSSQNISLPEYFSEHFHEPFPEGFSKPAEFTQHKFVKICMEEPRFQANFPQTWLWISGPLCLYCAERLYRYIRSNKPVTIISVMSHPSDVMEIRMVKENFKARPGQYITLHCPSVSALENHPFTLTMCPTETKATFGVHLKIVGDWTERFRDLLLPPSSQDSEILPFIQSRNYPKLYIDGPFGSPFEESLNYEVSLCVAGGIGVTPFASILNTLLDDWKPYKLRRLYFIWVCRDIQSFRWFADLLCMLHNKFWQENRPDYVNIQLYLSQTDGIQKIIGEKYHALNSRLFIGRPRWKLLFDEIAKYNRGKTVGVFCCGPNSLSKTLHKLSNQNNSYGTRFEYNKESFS
SMILES,composite z-score [1],z-score [2],z-score [3],z-score [4],z-score [5],composite z-score [6],composite z-score [7],composite z-score (Torsin-1A (Homo sapiens) [8]),composite z-score (Torsin-1A (Homo sapiens) [9]),composite z-score [10],z-score [11],composite z-score [12],z-score [13],z-score [14],z-score [15],z-score [16],z-score [17],z-score [18],z-score [19],z-score [20]
C=C(COC)C(=O)CC[C@H](OC(=O)c1ccccc1-c1ccccc1C(=O)O)c1cccc(OCCO)c1,2.01,-8.1 (active),-0.805 (inactive),0.102 (inactive),0.683 (inactive),-1.8,-0.0332,2.33,2.6,2.34,0.0418 (inactive),0.333,3.26 (inactive),1.91 (inactive),0.281 (inactive),1.36 (inactive),0.29,0.635 (inactive),0.112 (inactive),-2.96
O=C1O[C@H](c2ccccc2)[C@H](c2ccccc2)N2[C@H]1[C@@H](C(=O)Nc1nc3ccccc3s1)[C@]1(C(=O)Nc3ccc(C#CC4(O)CCCCCC4)cc31)[C@H]2c1ccc(O)cc1,0.328,-0.859 (inactive),-0.781 (inactive),0.802 (inactive),0.3 (inactive),1.34,0.293,0.417,0.164,1.82,-1.07 (inactive),0.308,0.797 (inactive),1.57 (inactive),0.315 (inactive),1.38 (inactive),-0.0907,1.03 (inactive),-0.14 (inactive),0.842
C=CCN1C(=O)[C@@]2(Cc3ccccc3)N=C(c3ccc(OCCCO)cc3)O[C@H]2c2ccccc21,0.358,-1.81 (inactive),0.294 (inactive),1.07 (inactive),-0.984 (inactive),0.653,0.346,0.238,1.56,1.28,0.0648 (inactive),0.48,33.3 (active),32 (active),2.61 (inactive),9.79 (active),-0.586,-1.87 (inactive),0.969 (inactive),0.0569
CCCC[C@@H]1C[C@H]1[C@@H](NC(=O)c1ccccc1)c1ccccc1C(F)(F)F,0.175,0.0018 (inactive),-0.0632 (inactive),1.73 (inactive),1.17 (inactive),1.84,0.319,-0.113,0.322,-0.654,-0.94 (inactive),0.747,-0.247 (inactive),0.803 (inactive),-0.429 (inactive),0.422 (inactive),0.807,0.566 (inactive),-1.02 (inactive),0.262
O=C1C2C=CC(C(O)Cc3ccccc3)N(Nc3ccc([N+](=O)[O-])cc3)C2C(=O)N1c1ccccc1 (stereo not given),0.331,-0.219 (inactive),-0.138 (inactive),-1.33 (inactive),-0.0492 (inactive),0.355,0.46,0.187,0.222,-0.166,-0.458 (inactive),0.769,3.94 (inactive),1.61 (inactive),0.371 (inactive),0.877 (inactive),-0.521,-1.1 (inactive),-2.7 (inactive),-1.64
CC(C)C[C@@H]1NC(=O)[C@H]2C[C@@H](C(=O)NCCCCCC[N+](C)(C)C)[C@@H](c3ccc(O)cc3)N2C1=O,-0.266,-0.0365 (inactive),-0.337 (inactive),-0.122 (inactive),-0.281 (inactive),-0.308,-0.0719,0.87,0.951,1.7,0.706 (inactive),0.0502,1.8 (inactive),0.459 (inactive),-3.67 (inactive),0.0558 (inactive),-0.496,1.04 (inactive),1 (inactive),-0.306
O=C1c2ccccc2[C@@]2(Cc3ccccc3N(CC(F)(F)F)C2=O)[C@H](c2ccc(CO)cc2)N1C1CCCCC1,0.327,-0.323 (inactive),0.00188 (inactive),-0.168 (inactive),-0.838 (inactive),-0.256,0.207,0.17,-0.309,0.522,0.969 (inactive),0.062,0.856 (inactive),0.81 (inactive),0.0811 (inactive),0.427 (inactive),0.0443,0.161 (inactive),-0.501 (inactive),0.239
CCOC(=O)C[C@H]1[C@H](OC(=O)c2cc3ccccc3oc2=O)[C@@H](NC(=O)C2CCCCC2)c2cc(OCCCO)ccc2N1C(=O)c1ccc2ccccc2n1,0.156,-0.271 (inactive),-0.686 (inactive),6.62 (inactive),0.821 (inactive),0.449,-0.0719,0.16,0.11,0.526,-0.836 (inactive),-0.0547,4.81 (inactive),0.491 (inactive),0.499 (inactive),0.549 (inactive),-0.725,2.44 (inactive),1.52 (inactive),0.451
O=C1O[C@H](c2ccccc2)[C@H](c2ccccc2)N2[C@H]1[C@@H](C(=O)Nc1nc3ccccc3s1)[C@]1(C(=O)Nc3ccc(C#CC4=CCCCC4)cc31)[C@H]2c1ccccc1OCCO,0.266,-4.26 (inactive),0.331 (inactive),0.619 (inactive),-0.0292 (inactive),0.841,0.0649,0.552,0.0083,1.63,-0.485 (inactive),0.179,1.96 (inactive),2.21 (inactive),0.344 (inactive),1.41 (inactive),-0.0532,0.76 (inactive),0.195 (inactive),0.963
